What follows are compounds tested against AMP-activated protein kinase, AMPK (Homo sapiens) (UniProt P54646+O43741+P54619+Q9UGJ0+Q9Y478+Q13131+Q9UGI9) (assay: AMP-dependent Kinase enzyme assay. An in vitro enzyme assay that detects ADP turnover that is directly proportional to AMPK activity. This uses naive AMPK that is activated during the assay with MK-8722). Settings: 30 µM.
Format: functional
Set-up: scale not given: direction of the effect not stated beside the values

Compared with `Cn1nc(C(=O)NCCc2ccc(OC3CCCC3)cc2)ccc1=O`, `COc1ccc(CC2(CO)CCN(c3cc(C(N)=O)ccn3)CC2)cc1` is higher in Percent Effect: -4.35% for the first, 8.7% for the second.

Going from `COCCC1(C(=O)O)CCN(c2cc(C)c3ccccc3n2)CC1` to `COc1ccccc1S(=O)(=O)N1CCN(C)[C@@H]2CS(=O)(=O)C[C@@H]21`, the Percent Effect falls from 3.32% to -1.29%.

Going from `O=C(Cn1cc(I)cn1)N1CCNC1=O` to `CN1CCCC1CCNC(=O)c1ccccc1-n1cc(CN)cn1` (centres undefined), the Percent Effect rises from 0.6% to 11.2%.

Going from `COc1cccc(S(=O)(=O)N2CCCCC2CCN2CCCC2=O)c1` (centres undefined) to `Cn1cc(S(=O)(=O)Nc2ccc3[nH]c(C4CCC4)nc3c2)cn1`, the Percent Effect falls from 5.93% to -6.7%.

Compared with `CCNC(=O)[C@@H]1C[C@@H](N)CN1C(=O)c1[nH]c2ccccc2c1CC`, `Cc1ccccc1C(=O)NC[C@@H]1CCN(C(=O)c2cccn2C)C[C@H]1O` is lower in Percent Effect: 13.5% for the first, -3.19% for the second.

Compared with `C[C@@H]1CN(Cc2nc(C(N)=O)no2)CC[C@@]1(O)C1CC1`, `Cc1nnc(NC(=O)NCCCN2CCC(C(N)=O)CC2)s1` is higher in Percent Effect: 0.276% for the first, 5.59% for the second.

First: Cc1nc(C)c(C(=O)N2CCc3c(C)cccc32)o1
Second: Cc1cc(NC(=O)C2CCN(c3ncccc3C#N)CC2)no1
The Percent Effect of the first is lower: 4.71% for the first, 4.93% for the second.

Compared with `CCc1csc(CNc2cc(C)nc(-c3cccnc3)n2)n1`, `CCc1c(C(=O)Nc2ccc(F)c(C(=O)NC)c2)cnn1CC(C)C` is lower in Percent Effect: 18.4% for the first, 11.4% for the second.

Compared with `CCc1noc(C)c1C(=O)N1CCC2(CCCN(CC(C)(C)C)C2=O)C1` (centres undefined), `N#CC1(C(=O)N2C[C@H]3CC[C@@H]2CN(Cc2ccncc2)C3)CCOCC1` is lower in Percent Effect: 7.67% for the first, -2.51% for the second.

`CN(CC(=O)Nc1ccccc1)C(=O)CN(C)c1ccc(Cl)cn1` showed a Percent Effect of 2.82%.

Reference: ChEMBL document CHEMBL3988442, “University of Dundee, Small-Polar-MMV Screening Library” (2021)
